In paper PMC11006913:
Changes are numbered by the printed parent chain.

Key:
Experiment in all cases: PBM; 200 nM protein, PBS
Conditions in all cases: dsDNA, one strand shown
PAX4 [1] = target: T1, PAX4 (Homo sapiens, UniProt O43316 9-242, R200K)
T1 sequence: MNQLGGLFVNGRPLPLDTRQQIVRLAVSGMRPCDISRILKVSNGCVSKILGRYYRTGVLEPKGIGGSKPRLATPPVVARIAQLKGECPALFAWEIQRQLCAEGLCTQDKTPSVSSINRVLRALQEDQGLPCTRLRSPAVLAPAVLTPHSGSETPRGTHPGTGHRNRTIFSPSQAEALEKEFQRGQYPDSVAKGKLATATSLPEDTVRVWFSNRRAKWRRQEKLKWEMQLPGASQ

PAX4 [2] = target: T2, PAX4 (Homo sapiens, UniProt O43316 9-242)
T2 sequence: T1 sequence with K192R

NKX2-6 = target: T3, NKX2-6 (Homo sapiens, UniProt A6NCS4 118-204, R150C)
T3 sequence: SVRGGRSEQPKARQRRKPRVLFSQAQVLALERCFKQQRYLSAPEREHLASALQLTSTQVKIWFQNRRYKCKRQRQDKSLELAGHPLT

PAX4 [3] = target: T4, PAX4 (Homo sapiens, UniProt O43316 9-242, R200Q)
T4 sequence: T1 sequence with K192Q

PAX4 [4] = target: T5, PAX4 (Homo sapiens, UniProt O43316 9-242, F177V)
T5 sequence: T1 sequence with F169V, K192R

PAX4 [5] = target: T6, PAX4 (Homo sapiens, UniProt O43316 9-242, F177Y)
T6 sequence: T1 sequence with F169Y, K192R

PAX4 [6] = target: T7, PAX4 (Homo sapiens, UniProt O43316 9-242, R227W)
T7 sequence: T1 sequence with K192R, R219W

MSX2 [7] = target: MSX2 (Homo sapiens, UniProt P35548 130-214, R199I)
MSX2 [8] = target: MSX2 (Homo sapiens, UniProt P35548 130-214)
MSX2 [9] = target: MSX2 (Homo sapiens, UniProt P35548 130-214, F161Y)
ALX3 [10] = target: ALX3 (Homo sapiens, UniProt O95076 139-225, N203Q)
ALX3 [11] = target: ALX3 (Homo sapiens, UniProt O95076 139-225)
ALX3 [12] = target: ALX3 (Homo sapiens, UniProt O95076 139-225, L168Q)
ALX3 [13] = target: ALX3 (Homo sapiens, UniProt O95076 139-225, L168V)
ALX3 [14] = target: ALX3 (Homo sapiens, UniProt O95076 139-225, N203S)
HOXA2 [15] = target: HOXA2 (Homo sapiens, UniProt O43364 129-215, R185T)
HOXA2 [16] = target: HOXA2 (Homo sapiens, UniProt O43364 129-215, R185K)
HOXA2 [17] = target: HOXA2 (Homo sapiens, UniProt O43364 129-215, Y150S)
HOXA2 [18] = target: HOXA2 (Homo sapiens, UniProt O43364 129-215)
HOXA2 (Homo sapiens, UniProt O43364 129-215), sequence (O43364 129-215): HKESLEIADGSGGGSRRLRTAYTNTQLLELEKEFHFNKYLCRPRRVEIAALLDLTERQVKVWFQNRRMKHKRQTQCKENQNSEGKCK

MSX2 (Homo sapiens, UniProt P35548 130-214), sequence (P35548 130-214): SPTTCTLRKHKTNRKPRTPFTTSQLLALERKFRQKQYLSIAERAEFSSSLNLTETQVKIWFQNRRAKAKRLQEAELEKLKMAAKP
MSX2 (Homo sapiens, UniProt P35548 130-214, F161Y), sequence (P35548 130-214 F161Y): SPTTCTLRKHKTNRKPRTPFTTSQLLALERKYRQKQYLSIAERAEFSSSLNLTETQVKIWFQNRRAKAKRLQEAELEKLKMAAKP
MSX2 (Homo sapiens, UniProt P35548 130-214, R199I), sequence (P35548 130-214 R199I): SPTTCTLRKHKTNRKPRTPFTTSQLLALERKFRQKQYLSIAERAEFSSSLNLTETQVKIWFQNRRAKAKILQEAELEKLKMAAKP
ALX3 (Homo sapiens, UniProt O95076 139-225, N203S), sequence (O95076 139-225 N203S): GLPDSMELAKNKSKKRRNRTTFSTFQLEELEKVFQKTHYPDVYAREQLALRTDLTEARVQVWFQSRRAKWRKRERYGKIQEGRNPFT
HOXA2 (Homo sapiens, UniProt O43364 129-215, R185K), sequence (O43364 129-215 R185K): as the sequence (O43364 129-215) above, with R57K counted along it
HOXA2 (Homo sapiens, UniProt O43364 129-215, R185T), sequence (O43364 129-215 R185T): as the sequence (O43364 129-215) above, with R57T counted along it
ALX3 (Homo sapiens, UniProt O95076 139-225), sequence (O95076 139-225): as the sequence (O95076 139-225 N203S) above, with S65N counted along it
ALX3 (Homo sapiens, UniProt O95076 139-225, N203Q), sequence (O95076 139-225 N203Q): as the sequence (O95076 139-225 N203S) above, with S65Q counted along it
ALX3 (Homo sapiens, UniProt O95076 139-225, L168V), sequence (O95076 139-225 L168V): as the sequence (O95076 139-225 N203S) above, with L30V, S65N counted along it
HOXA2 (Homo sapiens, UniProt O43364 129-215, Y150S), sequence (O43364 129-215 Y150S): as the sequence (O43364 129-215) above, with Y22S counted along it
ALX3 (Homo sapiens, UniProt O95076 139-225, L168Q), sequence (O95076 139-225 L168Q): as the sequence (O95076 139-225 N203S) above, with L30Q, S65N counted along it

## CCGCCCCG
PAX4 [1]
  binding signal: 9.25 upbm affinity estimate (log intensity, higher = more binding, comparable within an allelic series)
PAX4 [2]
  binding signal: 9.35 upbm affinity estimate (log intensity, higher = more binding, comparable within an allelic series)
NKX2-6
  binding signal: 9.69 upbm affinity estimate (log intensity, higher = more binding, comparable within an allelic series)
PAX4 [3]
  binding signal: 9.16 upbm affinity estimate (log intensity, higher = more binding, comparable within an allelic series)
PAX4 [4]
  binding signal: 9.13 upbm affinity estimate (log intensity, higher = more binding, comparable within an allelic series)
PAX4 [5]
  binding signal: 9.21 upbm affinity estimate (log intensity, higher = more binding, comparable within an allelic series)
PAX4 [6]
  binding signal: 9.44 upbm affinity estimate (log intensity, higher = more binding, comparable within an allelic series)

## CCGGGGGA
PAX4 [1]
  binding signal: 9.19 upbm affinity estimate (log intensity, higher = more binding, comparable within an allelic series)
PAX4 [2]
  binding signal: 9.35 upbm affinity estimate (log intensity, higher = more binding, comparable within an allelic series)
MSX2 [7]
  binding signal: 9.52 upbm affinity estimate (log intensity, higher = more binding, comparable within an allelic series)
PAX4 [3]
  binding signal: 9.16 upbm affinity estimate (log intensity, higher = more binding, comparable within an allelic series)
PAX4 [4]
  binding signal: 9.14 upbm affinity estimate (log intensity, higher = more binding, comparable within an allelic series)
MSX2 [8]
  binding signal: 9.61 upbm affinity estimate (log intensity, higher = more binding, comparable within an allelic series)
PAX4 [5]
  binding signal: 9.09 upbm affinity estimate (log intensity, higher = more binding, comparable within an allelic series)
MSX2 [9]
  binding signal: 9.5 upbm affinity estimate (log intensity, higher = more binding, comparable within an allelic series)
PAX4 [6]
  binding signal: 9.22 upbm affinity estimate (log intensity, higher = more binding, comparable within an allelic series)

## CCAGGGGG
PAX4 [1]
  binding signal: 9.05 upbm affinity estimate (log intensity, higher = more binding, comparable within an allelic series)
PAX4 [2]
  binding signal: 9.19 upbm affinity estimate (log intensity, higher = more binding, comparable within an allelic series)
ALX3 [10]
  binding signal: 7.64 upbm affinity estimate (log intensity, higher = more binding, comparable within an allelic series)
PAX4 [3]
  binding signal: 9.12 upbm affinity estimate (log intensity, higher = more binding, comparable within an allelic series)
PAX4 [4]
  binding signal: 9.04 upbm affinity estimate (log intensity, higher = more binding, comparable within an allelic series)
ALX3 [11]
  binding signal: 7.54 upbm affinity estimate (log intensity, higher = more binding, comparable within an allelic series)
PAX4 [5]
  binding signal: 9.08 upbm affinity estimate (log intensity, higher = more binding, comparable within an allelic series)
ALX3 [12]
  binding signal: 7.58 upbm affinity estimate (log intensity, higher = more binding, comparable within an allelic series)
ALX3 [13]
  binding signal: 7.54 upbm affinity estimate (log intensity, higher = more binding, comparable within an allelic series)
PAX4 [6]
  binding signal: 9.06 upbm affinity estimate (log intensity, higher = more binding, comparable within an allelic series)
ALX3 [14]
  binding signal: 7.57 upbm affinity estimate (log intensity, higher = more binding, comparable within an allelic series)

## AGGGGGCC
PAX4 [1]
  binding signal: 8.96 upbm affinity estimate (log intensity, higher = more binding, comparable within an allelic series)
PAX4 [2]
  binding signal: 9.02 upbm affinity estimate (log intensity, higher = more binding, comparable within an allelic series)
HOXA2 [15]
  binding signal: 7.23 upbm affinity estimate (log intensity, higher = more binding, comparable within an allelic series)
MSX2 [7]
  binding signal: 9.51 upbm affinity estimate (log intensity, higher = more binding, comparable within an allelic series)
PAX4 [3]
  binding signal: 9.05 upbm affinity estimate (log intensity, higher = more binding, comparable within an allelic series)
HOXA2 [16]
  binding signal: 10.2 upbm affinity estimate (log intensity, higher = more binding, comparable within an allelic series)
PAX4 [4]
  binding signal: 9.04 upbm affinity estimate (log intensity, higher = more binding, comparable within an allelic series)
MSX2 [8]
  binding signal: 9.64 upbm affinity estimate (log intensity, higher = more binding, comparable within an allelic series)
PAX4 [5]
  binding signal: 9.04 upbm affinity estimate (log intensity, higher = more binding, comparable within an allelic series)
MSX2 [9]
  binding signal: 9.59 upbm affinity estimate (log intensity, higher = more binding, comparable within an allelic series)
PAX4 [6]
  binding signal: 9.1 upbm affinity estimate (log intensity, higher = more binding, comparable within an allelic series)
HOXA2 [17]
  binding signal: 10.2 upbm affinity estimate (log intensity, higher = more binding, comparable within an allelic series)
HOXA2 [18]
  binding signal: 7.17 upbm affinity estimate (log intensity, higher = more binding, comparable within an allelic series)

## ATTATTTC
PAX4 [1]
  binding signal: 10.8 upbm affinity estimate (log intensity, higher = more binding, comparable within an allelic series)
PAX4 [2]
  binding signal: 11.1 upbm affinity estimate (log intensity, higher = more binding, comparable within an allelic series)
PAX4 [3]
  binding signal: 10.9 upbm affinity estimate (log intensity, higher = more binding, comparable within an allelic series)
PAX4 [4]
  binding signal: 10.4 upbm affinity estimate (log intensity, higher = more binding, comparable within an allelic series)

## TAAAGTAA
PAX4 [1]
  binding signal: 10.7 upbm affinity estimate (log intensity, higher = more binding, comparable within an allelic series)
PAX4 [2]
  binding signal: 10.9 upbm affinity estimate (log intensity, higher = more binding, comparable within an allelic series)
PAX4 [3]
  binding signal: 10.8 upbm affinity estimate (log intensity, higher = more binding, comparable within an allelic series)

## CCAAGTCC
PAX4 [1]
  binding signal: 9.27 upbm affinity estimate (log intensity, higher = more binding, comparable within an allelic series)
PAX4 [2]
  binding signal: 9.3 upbm affinity estimate (log intensity, higher = more binding, comparable within an allelic series)
PAX4 [3]
  binding signal: 9.4 upbm affinity estimate (log intensity, higher = more binding, comparable within an allelic series)
PAX4 [4]
  binding signal: 9.27 upbm affinity estimate (log intensity, higher = more binding, comparable within an allelic series)
PAX4 [5]
  binding signal: 9.25 upbm affinity estimate (log intensity, higher = more binding, comparable within an allelic series)
PAX4 [6]
  binding signal: 9.38 upbm affinity estimate (log intensity, higher = more binding, comparable within an allelic series)

## CGGCCGGC
PAX4 [1]
  binding signal: 9.17 upbm affinity estimate (log intensity, higher = more binding, comparable within an allelic series)
PAX4 [2]
  binding signal: 9.29 upbm affinity estimate (log intensity, higher = more binding, comparable within an allelic series)
PAX4 [3]
  binding signal: 9.07 upbm affinity estimate (log intensity, higher = more binding, comparable within an allelic series)
PAX4 [4]
  binding signal: 9.01 upbm affinity estimate (log intensity, higher = more binding, comparable within an allelic series)
PAX4 [5]
  binding signal: 9 upbm affinity estimate (log intensity, higher = more binding, comparable within an allelic series)
PAX4 [6]
  binding signal: 9.07 upbm affinity estimate (log intensity, higher = more binding, comparable within an allelic series)

## TAATTCGA
PAX4 [1]
  binding signal: 11.8 upbm affinity estimate (log intensity, higher = more binding, comparable within an allelic series)
PAX4 [2]
  binding signal: 12.4 upbm affinity estimate (log intensity, higher = more binding, comparable within an allelic series)
PAX4 [3]
  binding signal: 11.7 upbm affinity estimate (log intensity, higher = more binding, comparable within an allelic series)
PAX4 [4]
  binding signal: 10.6 upbm affinity estimate (log intensity, higher = more binding, comparable within an allelic series)
PAX4 [5]
  binding signal: 11.2 upbm affinity estimate (log intensity, higher = more binding, comparable within an allelic series)
PAX4 [6]
  binding signal: 11 upbm affinity estimate (log intensity, higher = more binding, comparable within an allelic series)

## AGCTGCCG
PAX4 [1]
  binding signal: 9.44 upbm affinity estimate (log intensity, higher = more binding, comparable within an allelic series)
PAX4 [2]
  binding signal: 9.42 upbm affinity estimate (log intensity, higher = more binding, comparable within an allelic series)
PAX4 [3]
  binding signal: 9.33 upbm affinity estimate (log intensity, higher = more binding, comparable within an allelic series)
PAX4 [4]
  binding signal: 9.27 upbm affinity estimate (log intensity, higher = more binding, comparable within an allelic series)
PAX4 [5]
  binding signal: 9.2 upbm affinity estimate (log intensity, higher = more binding, comparable within an allelic series)
PAX4 [6]
  binding signal: 9.31 upbm affinity estimate (log intensity, higher = more binding, comparable within an allelic series)
